In all, about 410,000 compounds went through this assay and about 6,400 (1.6%) were called active. Inconclusive results (about 20%) are left out. Shown is part of a subset that was picked to be rich in actives. A number with no mark means an inactive call. Calls come from the whole dose curve; as a rule, active = well fitted inhibition curve with a large enough effect; inconclusive = small, poorly fitted or top-dose-only effect; inactive = no such curve, though single readings can be large or run the other way.
What follows are compounds tested against Glucagon-like peptide 1 receptor (Homo sapiens) (UniProt P43220) (assay: qHTS of GLP-1 Receptor Inverse Agonists (Inhibition Mode)). Conditions: HEK293 GLP-1R CRE-luciferase, luminescence, 24 h, GLP-1R form is constitutively active; series mostly up to 38.3 µM; activity change, negative = inhibition: at the top concentration.
In short: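 Inverse agonism was detected as reduced cAMP-driven luciferase luminescence after 24 h compound treatment. The cells were HEK293 clones expressing constitutively active human GLP-1R with the reporter. Reporter-only and GPR119 cell lines served as counterscreen controls.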
% is set by controls: 0 for no effect and ±100 for the full control effect; potency is the fitted concentration of half-maximal effect.
Note: nearly all actives have a fitted effect of over 55% in size.

Sequence of Glucagon-like peptide 1 receptor (Homo sapiens) (P43220 whole entry, looked up): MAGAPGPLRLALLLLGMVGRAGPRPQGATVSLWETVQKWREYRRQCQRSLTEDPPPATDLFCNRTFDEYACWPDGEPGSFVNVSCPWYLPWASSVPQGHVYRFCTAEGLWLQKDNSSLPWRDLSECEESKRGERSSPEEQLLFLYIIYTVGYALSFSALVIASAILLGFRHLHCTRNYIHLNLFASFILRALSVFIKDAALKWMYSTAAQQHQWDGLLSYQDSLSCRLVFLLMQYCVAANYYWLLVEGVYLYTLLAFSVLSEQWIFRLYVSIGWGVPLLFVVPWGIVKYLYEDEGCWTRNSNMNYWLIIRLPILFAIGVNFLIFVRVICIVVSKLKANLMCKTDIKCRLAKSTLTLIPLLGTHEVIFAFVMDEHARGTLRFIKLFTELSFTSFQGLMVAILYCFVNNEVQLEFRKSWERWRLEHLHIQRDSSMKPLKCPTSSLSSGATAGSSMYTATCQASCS

Row | SMILES | Potency | activity change, negative = inhibition
1 | O=C(CN1CCN(Cc2ccc(Cl)cc2)C1=O)NCc1ccc(F)cc1 |  | -5.81%
2 | COc1ccccc1NS(=O)(=O)c1ccc(C)c(C(=O)NCC(c2ccco2)N(C)C)c1 (stereo not drawn) |  | 14.3%
3 | CCN(CC)C(=O)C1=C(C)N(Cc2ccc(F)cc2)C(=O)C(CC(=O)NC2CCCC2)C1 (stereo not drawn) |  | 1.9%
4 | N#CC1(Nc2ccc3c4c(cccc24)CC3)CCCCC1 |  | -13.8%
5 | COc1ccc(C2CC(c3ccc(C)cc3)Nc3ncnn32)cc1 (stereo not drawn) |  | 5.72%
6 | O=C(c1ccco1)N1CCN(Cc2cccc(C(F)(F)F)c2)CC1 |  | -16.9%
7 | Cc1cc(C)n2c(Nc3c(C)cccc3C)c(CCc3ccccc3)nc2n1 |  | -31.1%
8 | COc1cc2[nH]c(=O)n(Cc3ccc(C(=O)NC4CCN(Cc5ccccc5)CC4)cc3)c(=O)c2cc1OC |  | 10.8%
9 | COc1ccc(C(=O)N2CCCCC2c2cc(C(=O)Nc3ccccc3)no2)cc1 (stereo not drawn) | 10 µM (active) | 
10 | Cc1cc2c3ccccc3[nH]c(=O)n2n1 |  | 23.2%
11 | CCCCCOc1ccc(CSC2=NCCN2)cc1[N+](=O)[O-] | 3.98 µM (active) | 
12 | CCc1nc2ccc(C(=O)NC3CCN(Cc4ccccc4)CC3)cn2c1N(CC)CCOC |  | 9.54%
13 | O=C(C=CC(=O)Nc1ccc(F)cc1F)Nc1ccc(F)cc1F |  | 16.9%
14 | COc1cc2nnn(-c3ccncc3)c2cc1OC |  | 25.3%
15 | O=C(NCc1ccc(Cl)cc1)NCc1ccc(Cl)cc1 |  | -0.855% [at 7.66 µM]
16 | Clc1ccc(COn2c(-c3ccc(Cl)cc3Cl)nc3ncccc32)cc1 | 10 µM (active) | 
17 | O=C(CN1CCN(c2ccccc2)CC1)Nc1ccc(F)cc1 |  | -1.18%
18 | COc1cccc(NC(=O)[C@H](Cc2c[nH]c3ccccc23)NC(=O)[C@@H]2Cc3ccccc3CN2)c1 | 3.98 µM (active) | 
19 | CCc1cc(C(=O)c2ccc(OC)cc2)c(NC(=O)CN2CCN(C)CC2)s1 | 4.47 µM (active) | 
20 | Cc1cc2c(cc1C)N1C(=O)c3cc4ccccc4cc3NC(=O)C1C(=O)N2 (stereo not drawn) |  | 9.55%
21 | COc1ccc(NC(=O)CN2C(=O)C(c3ccccc3)=NC23CCCCCC3)cc1OC |  | -8.64%
22 | COc1cccc(CNC(=O)c2n[nH]c3ccccc23)c1 |  | 4.09%
23 | O=C(CC[C@H]1O[C@@H](n2ccc(=O)[nH]c2=O)[C@H](O)[C@@H]1O)N[C@H](Cc1ccccc1)C(=O)NCc1ccco1 |  | 12.8%
24 | O=C(Nc1ccc(N2CCOCC2)cc1)c1cccc2c(-c3ccc(F)c(F)c3)coc12 |  | 6.21%

Row | SMILES | Potency | activity change, negative = inhibition
25 | Cc1ccc(NC(=S)N(CCCN2CCCC2)Cc2cccn2Cc2ccc(Cl)cc2)cc1 | 2.24 µM (active) | 
26 | CC(C)C1CC2=C(C(=O)OC(C)(C)O2)C(c2ccc(F)cc2)O1 (stereo not drawn) |  | -19.2%
27 | COc1ccc(-c2cc(NC=O)c3ncc(-c4ccccc4)n3c2)cc1OC |  | -18.1%
28 | Nc1ncnc2c1ncn2[C@@H]1O[C@H](C(=O)N2CCCN(Cc3ccccc3F)CC2)[C@@H](O)[C@H]1O |  | 20.7%
29 | CCN1CC(CN(C)Cc2nc(-c3ccc(Cl)cc3)no2)CC1=O (stereo not drawn) |  | -4.38%
30 | Cc1cc(C)n2c(NCc3ccccc3)c(CC(C)C)nc2n1 |  | 17.8%
31 | Cc1cc(Cl)ccc1OCCCC(=O)Nc1cccc(-n2cnnn2)c1 | 10 µM (active) | 
32 | OC[C@@H]1CN(Cc2ccc(-c3ccccc3)cc2)C[C@H](n2cnc3c(NC4CCCC4)ncnc32)O1 | 8.91 µM (active) | 
33 | CCCCNC(=O)c1ccc(-n2c(=S)[nH]c3ccccc3c2=O)cc1 |  | 11.5% [at 7.66 µM]
34 | CCCc1c(C(=O)Nc2ccc(F)cc2)cnn1-c1ccccc1 | 10 µM (active) | 
35 | CCOC(=O)[C@]12CCCC=C1N(CCC1=CCCCC1)C(=O)[C@H](CC(=O)NCCCOC)C2 |  | -20%
36 | Cc1cc(Br)cn2c(Cc3cccc(F)c3)c(-c3cccc(Br)c3)nc12 |  | -29.4%
37 | CN1CCN(CCNC(=O)Nc2ccc([N+](=O)[O-])cc2)CC1 |  | -11.5%
38 | CCCC(=O)N1CCC1(C)C(=O)NCc1ccc(SC)cc1 (stereo not drawn) |  | 23.8%
39 | COc1ccc(OC)c(CN2C(=O)CCC2(C)c2nnnn2Cc2ccccc2)c1 (stereo not drawn) |  | 23.1%
40 | CSc1ccc(CNC(=O)C2(C)CCCN2C)cc1 (stereo not drawn) |  | 9.89%
41 | O=C(NCc1ccccc1)C1c2ccccc2OCC(=O)N1CCCN1CCOCC1 (stereo not drawn) |  | 20.2%
42 | Cc1cccc(S(=O)(=O)N(C)C[C@H]2OCc3cnnn3CCCC(=O)N([C@@H](C)CO)C[C@H]2C)c1 |  | 9.44%
43 | CCCN(CCC)CCNC(=O)c1cc2c(C)nc3ccccc3c2o1 |  | -23.1%
44 | Cn1nc(-c2ccccc2)c(CSc2cccc(Cl)c2)c1Cl | 10 µM (active) | 
45 | COc1ccc(C(CNC(=O)c2ccc(S(=O)(=O)Nc3ccccc3F)cc2)N(C)C)cc1 (stereo not drawn) |  | -1.55%
46 | C=CC[C@@H](CC(=O)N[C@@H](CO)Cc1ccccc1)C(=O)N[C@H](COC(=O)[C@H](CC=C)CC(=O)OC(C)(C)C)Cc1ccccc1 |  | 18.1%
47 | CCOC(=O)C1(C)CCCN(C(=O)c2ccc(N(C)C)cc2)C1 (stereo not drawn) |  | 1.99%
48 | C[C@@H]1CN([C@H](C)CO)C(=O)CCCn2cc(nn2)CO[C@H]1CN(C)S(=O)(=O)c1ccc(Oc2ccccc2)nc1 |  | 3.37%

— PubChem BioAssay AID624417 (National Center for Advancing Translational Sciences (NCATS), 2012)
